Source: PubChem BioAssay (EPA / NIEHS)
Results filed as inconclusive are left out. Calls of active or inactive are those of the source. Rule for the calls, unless noted: active = hit-call score of the fitted dose curve at least 0.9, where 1 is the maximum; inactive = score below 0.9.

Columns and labels:
[1] = CCTE_Mundy_HCI_Cortical_NOG_NeuriteCount: CCTE's Neurite Outgrowth Assay in rat cortical cells for Neurite Count, Mundy Lab (AID 2284212);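 note: cells fixed about two days after chemical exposure began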
In short: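 Neurite number per cell from high-content imaging of betaIII-tubulin immunostaining, with Hoechst nuclear counterstain.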

[2] = CCTE_Mundy_HCI_Cortical_NOG_NeuriteLength: CCTE's Neurite Outgrowth Assay in rat cortical cells for Neurite Length, Mundy Lab (AID 2284213)
In short: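 Neurite length was read by high-content imaging of βIII-tubulin-labelled neurites in rat primary cortical cultures. Activity was fitted relative to DMSO.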

[3] = CCTE_Mundy_HCI_Cortical_NOG_NeuronCount: CCTE's Neurite Outgrowth Assay in rat cortical cells for Neuron Count, Mundy Lab (AID 2284236; active = hit-call score of the fitted dose curve at least 0.9, where 1 is the maximum;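 note: neurons counted by imaging betaIII-tubulin and Hoechst stained cortical cells; cells exposed to compound for about 48 hours before fixation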)
In short: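 Read-out: neuron number by high-content imaging of betaIII-tubulin (Alexa Fluor-488) and Hoechst-labelled rat primary cortical cells.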

[4] = CCTE_Mundy_HCI_Cortical_NOG_BPCount: CCTE's Neurite Outgrowth Assay in rat cortical cells for Branch Point Count, Mundy Lab (AID 2284237)
In short: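 Measured 50.33 h after dosing, this morphology endpoint uses rat primary cortical cultures labelled for betaIII-tubulin. Branch points are quantified by high-content imaging, with DMSO as negative control and baseline.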

Measured: outcome

CCN(CC)CCCC(C)Nc1nc(C)cc(Nc2ccc3nc(C)cc(N)c3c2)n1 (centres undefined)
inactive: [1] | [2] | [3] | [4]
